Source: PubChem BioAssay (National Center for Advancing Translational Sciences (NCATS))
In the library only some 4.6% were active in any assay of this set; here they are far more common.
D1 antag = Antagonist of Human D 1 Dopamine Receptor: qHTS; D(1A) dopamine receptor (Homo sapiens), P21728; HEK293 TREx D1 cells, calcium flux, dopamine EC80; hits give low values; activity change, negative = inhibition, % at 10 µM; actives 3.2% (n = 360,000); in the data active = activity change below about -30%
Target sequence (P21728 whole entry, looked up): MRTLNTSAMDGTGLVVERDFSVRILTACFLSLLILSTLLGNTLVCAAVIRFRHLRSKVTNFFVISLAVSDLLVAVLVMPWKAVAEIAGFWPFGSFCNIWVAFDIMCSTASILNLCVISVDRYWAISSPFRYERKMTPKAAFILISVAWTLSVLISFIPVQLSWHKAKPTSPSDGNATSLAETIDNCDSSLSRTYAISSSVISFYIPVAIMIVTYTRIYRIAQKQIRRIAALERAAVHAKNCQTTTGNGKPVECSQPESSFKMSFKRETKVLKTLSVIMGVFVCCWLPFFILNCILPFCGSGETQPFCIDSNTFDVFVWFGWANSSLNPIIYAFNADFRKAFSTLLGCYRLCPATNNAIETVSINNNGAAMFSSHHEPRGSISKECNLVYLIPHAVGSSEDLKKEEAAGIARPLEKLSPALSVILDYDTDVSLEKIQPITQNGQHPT
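Kinetic fluorescence of a calcium dye serves as the read-out. D1-expressing Hek293 Trex cells, induced overnight at 30 C, are exposed to compound for 180 s before an EC80 dopamine addition, then read 180 s further.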
D1 PAM = Potentiators of Human D1 Dopamine Receptor: qHTS; HEK293 TREx D1 cells, calcium flux, dopamine EC20 potentiation; potentiation, % at 10 µM; actives 0.036% (n = 360,000); AID 504651, 2011; in the data active = potentiation above about 30%
TRHR enhancer-1 = qHTS for Small Molecule Agonists and Allosteric Enhancers of Human TRH Receptor: Primary Screen for Enhancers | AID 493056, 2011 | Thyrotropin-releasing hormone receptor (Homo sapiens), P34981 | enhancement, % at 2 µM | TRHR cells, fluo-8 calcium fluorescence, EC20 TRH enhancement | actives 0.66% (n = 360,000); in the data active = enhancement above about 30%
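Enhancer read-out: after compound pinning and an initial kinetic agonist-mode read, an EC20 of TRH (10 nM final) was injected and fluo-8 calcium signal (Ex 480/Em 530) followed at 1 s/cycle for 100 cycles in TRHR-expressing cells.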
TRHR agonist-1 = qHTS for Small Molecule Agonists and Allosteric Enhancers of Human TRH Receptor: Primary Screen for Agonists | Thyrotropin-releasing hormone receptor (Homo sapiens), P34981 | TRHR cells, calcium flux fluo-8, FDSS agonist mode | activation, % at 2 µM | AID 493084, 2011 | actives 0.18% (n = 360,000)
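TRHR-expressing cells loaded with fluo-8 calcium dye; 23 nL library compound pin-transferred, kinetic FDSS fluorescence (Ex 480/Em 530) recorded about 180 s for agonist-induced calcium release, before a 10 nM TRH EC20 addition for potentiator mode.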
D1 ag = Allosteric Agonists of the Human D1 Dopamine Receptor: qHTS; actives 1% (n = 360,000); activation, % at 2 µM; HEK293 T-REx D1 cells, calcium flux, agonist mode
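Agonism was scored from calcium flux recorded over 180 s (1 read/s) after pintool compound addition, following a 10-cycle baseline. Cells were inducible force-coupled HEK293 TREx D1, plated overnight at 30 C and loaded with no-wash calcium dye.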
TRHR enhancer-2 = qHTS for Small Molecule Agonists and Allosteric Enhancers of Human TRH Receptor: Confirmation Screen for Enhancers | TRH receptor cell assay, enhancer confirmation qHTS | 970 tested, under 10 active | activity change, negative = inhibition, % at 46.1 µM | shares compounds with TRHR enhancer-1 | AID 493076, 2011; active = well fitted curve in the direction sought with a large enough effect; inconclusive = small, poorly fitted or top-dose-only effect, or another doubt; inactive = no such curve, though single readings can be large; an effect the other way counts as inactive or inconclusive;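 note: compound effect scored on response to added TRH at EC20 of 10 nM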
TRHR agonist-2 = qHTS for Small Molecule Agonists and Allosteric Enhancers of Human TRH Receptor: Confirmation Screen for Agonists | shares compounds with TRHR enhancer-1 | TRHR-expressing cells, agonist activation read-out | Potency, µM (doses to about 46.1 µM), hits mostly activators | actives 8% (n = 970) | AID 493078, 2011; active = well fitted curve in the direction sought with a large enough effect; inconclusive = small, poorly fitted or top-dose-only effect, or another doubt; inactive = no such curve, though single readings can be large; an effect the other way counts as inactive or inconclusive; note: nearly all actives have a fitted effect of over 75% in size
Of the large screens only hits and unclear results are named; the others gave an inactive call (follow-up assays come after a bar, where shown). Cut-off read from the data, not from the text of the source, unless noted: active = activation above about 30%; inactive = the rest.

CC1(C)OC(c2ccccc2)=C/C(=C/C=C2C(=O)NC(=O)NC2=O)O1	D1 ag 52 | TRHR enhancer-2 inactive | TRHR agonist-2 inconclusive
CC(C)N1CCN(Cc2c[nH]c3ccccc23)CC1CCO (stereo not given)	TRHR enhancer-1 58 | TRHR enhancer-2 inactive | TRHR agonist-2 inactive
Cc1cc(OCC(=O)N2CCN(CCc3ccncc3)CC2)ccc1Cl	none
COc1cccc(NC(=O)c2cccn(Cc3ccccc3C)c2=O)c1	none
COC(=O)C1=C(c2ccc(F)cc2OCc2ccccc2)C[C@@H]2CC[C@H]1N2C(=O)NCCOc1ccc(OC)cc1	none
C=C(CC1CC(O)[C@]2(C)OC3CC4OC5C[C@]6(C)O[C@]7(C)CCC8OC9C[C@]%10(C)OC%11C(C)=CC(=O)OC%11CC%10OC9C[C@@H](C)C8OC7CC6O[C@]5(C)C/C=C\C4OC3CC2O1)C(=O)O (stereo not given in full)	TRHR enhancer-1 50 | TRHR enhancer-2 inconclusive | TRHR agonist-2 inactive
Cc1ccc(N2C(=O)CC(=O)NC2=O)c(C)c1	TRHR enhancer-1 109 | TRHR enhancer-2 inactive | TRHR agonist-2 inactive
CCNC(=O)[C@H]1O[C@@H](n2cnc3c(N)ncnc32)[C@H](O)[C@@H]1O	TRHR enhancer-1 45 | TRHR enhancer-2 inconclusive | TRHR agonist-2 inactive
O=C1Nc2ccccc2/C1=C/c1cnc[nH]1	none
Cc1ccc(NC(=O)CN2C(=O)CN=C(c3ccccc3)c3ccccc32)cc1Cl	none
COc1ccc(N=Cc2c(O)n(-c3ccc(C)cc3)c(=O)[nH]c2=O)cc1	TRHR enhancer-1 51 | TRHR enhancer-2 inconclusive | TRHR agonist-2 inactive
C=CCN1C(=O)/C(=C/c2cccs2)C(=O)NC1=S	none
O=C(Nc1ccon1)c1cccn(Cc2cccc(Cl)c2)c1=O	none
Cc1nnc(NC(=O)c2cccn(Cc3cccc(Cl)c3)c2=O)s1	none
O=S(=O)(c1ccccc1)N1CCN2CCCC2C1 (stereo not given)	TRHR enhancer-1 57 | TRHR enhancer-2 inactive | TRHR agonist-2 inactive
Cc1ccc2nc(NC(=O)c3cccn(Cc4ccc(Cl)cc4)c3=O)sc2c1	none
CCCCn1c(O)c(/C=C/C=Nc2ccccc2)c(=O)[nH]c1=O	TRHR agonist-1 41, D1 ag 71 | TRHR enhancer-2 inactive | TRHR agonist-2 16µM
O=C(Cn1cc(C(=O)c2ccccc2)c2ccccc21)NCc1ccco1	TRHR enhancer-1 56 | TRHR enhancer-2 inactive | TRHR agonist-2 inactive
CCOc1ccc(N2C(=O)NC(=O)/C(=C\c3ccc(N4CCCCC4)o3)C2=O)cc1	TRHR agonist-1 31, D1 ag 85 | TRHR enhancer-2 inactive | TRHR agonist-2 23µM
COc1cccc(-c2nn3c(=O)cc(CN4CCN(C(=O)COc5ccccc5C)CC4)nc3s2)c1	none
C[C@H]1C(=O)O[C@@H]2CCN3CC=C(COC(=O)[C@](C)(O)[C@]1(C)O)[C@H]23	TRHR enhancer-1 43 | TRHR enhancer-2 inactive | TRHR agonist-2 inactive
CN1CC=C2C(C#N)=C(N)C(C#N)(C#N)C(c3ccncc3)C2C1 (stereo not given)	none | TRHR enhancer-2 inactive | TRHR agonist-2 inconclusive
CN1CCN(c2ccc(S(=O)(=O)C(F)(F)F)cc2[N+](=O)[O-])CC1	TRHR enhancer-1 43 | TRHR enhancer-2 inactive | TRHR agonist-2 inactive
C=CCn1c(O)c(C=Nc2ccc(OC)cc2C)c(=O)[nH]c1=O	none | TRHR enhancer-2 inactive | TRHR agonist-2 inactive
Cc1cccc(NP(=O)(Oc2ccccc2F)Oc2ccccc2F)c1	none
Cc1cccc(-n2c(CC3C(=O)Nc4ccc(C)cc43)nc3ccccc3c2=O)c1 (stereo not given)	none
